Screening data deposited in PubChem BioAssay by National Center for Advancing Translational Sciences (NCATS).
HEK293 cAMP cs = qHTS Assay for Agonists of the Thyroid Stimulating Hormone Receptor: Activators of Intracellular cAMP Concentrations in Parental HEK 293; parental HEK293 CNG cAMP sensor, membrane potential fluorescence; Potency, µM (titrated, usually from 57.1 µM), usual class: activators; hit rate 2.5% among 73,000; also: nearly all actives have a fitted effect of over 55% in size
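Parental HEK 293 cells stably expressing a cAMP-gated CNG channel were loaded with membrane potential dye containing 100 uM RO 20-1724 for 60 min. Compound added for 30 min; depolarization read as fluorescence intensity at 590 nm.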
Luciferase inh = qHTS Assay for Inhibitors of Firefly Luciferase. Luciferin 4-monooxygenase (Photinus pyralis), P08659. purified firefly luciferase, luminescence, 8 min. Potency, µM (titrated, usually from 57.1 µM), actives largely listed as inhibitors. hit rate 2.2% among 72,000; also: nearly all actives have a fitted effect of over 40% in size
Target sequence (P08659 whole entry, looked up): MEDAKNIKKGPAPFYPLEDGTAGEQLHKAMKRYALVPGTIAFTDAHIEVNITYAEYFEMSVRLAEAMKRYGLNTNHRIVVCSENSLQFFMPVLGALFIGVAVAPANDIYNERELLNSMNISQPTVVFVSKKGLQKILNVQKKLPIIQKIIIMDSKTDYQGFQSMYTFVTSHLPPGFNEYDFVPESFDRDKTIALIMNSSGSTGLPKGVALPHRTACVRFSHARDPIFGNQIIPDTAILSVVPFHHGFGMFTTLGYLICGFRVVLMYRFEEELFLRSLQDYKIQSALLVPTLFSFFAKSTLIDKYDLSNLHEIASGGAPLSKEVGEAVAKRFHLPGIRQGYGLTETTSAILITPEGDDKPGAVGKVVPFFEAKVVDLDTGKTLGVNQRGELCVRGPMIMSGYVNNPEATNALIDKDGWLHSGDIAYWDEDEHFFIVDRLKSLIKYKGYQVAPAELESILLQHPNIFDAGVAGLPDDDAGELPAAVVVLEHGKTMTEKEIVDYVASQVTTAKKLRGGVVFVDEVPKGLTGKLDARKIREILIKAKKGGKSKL
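Inhibition of light generation by firefly luciferase from ATP and luciferin was profiled with concentration-response curves per sample, ATP held at 10 uM within the enzyme's linear range. Plates were read by luminescence after an 8-minute ambient incubation.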
ALOX15 inhib = qHTS Assay for Inhibitors of 15-hLO (15-human lipoxygenase); Potency, µM (titrated, usually from 57.1 µM), usual class: inhibitors; AID 887, 2007; purified 15hLO-1, xylenol orange hydroperoxide absorbance; hit rate 1.4% among 74,000; also: nearly all actives have a fitted effect of over 55% in size
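40 nM 15hLO-1 + cpd, 15 min RT; start w/ 50 uM AA (final), 6 min RT; stop/detect w/ 200 uM XO + 300 uM Fe(II) in 50 mM H2SO4, 30 min; A573/A405. Buffer 25 mM Hepes pH 7.5, 0.01% Triton X-100. No-enzyme wells as negative control.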
TSHR agonist = qHTS Assay for Agonists of the Thyroid Stimulating Hormone Receptor; HEK293-CNG-TSHR cells (CNG channel as cAMP sensor), membrane potential dye, cAMP; Potency, µM (series often up to 57.1 µM), usual class: activators; AID 926, 2007; Thyrotropin receptor (Homo sapiens), P16473; hit rate 0.48% among 73,000; active = well fitted activation curve with a large enough effect in the main read-out, with a control signal flat, not every such curve was filed as active; inconclusive = small, poorly fitted or top-dose-only effect, or a change in a side signal; inactive = no such curve, though single readings can be large or run the other way; reference of the percent scale not stated here;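 also: the control signal comes from parental cells without the receptor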
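HEK 293 cells stably expressing TSHR and a modified CNG channel, with CNG-only parental cells as counterscreen, were preloaded 60 min at room temperature with membrane potential dye containing 100 uM RO 20-1724. Compound exposure was 30 min, and depolarization was read as fluorescence at 590 nm.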
Tau filament bind = qHTS Assay for Tau Filament Binding; Microtubule-associated protein tau (Homo sapiens), P10636; recombinant tau filaments, thioflavin S fluorescence, 15 h; filaments grown with octadecylsulfate alongside compound; Potency, µM (highest dose often 57.1 µM); hit rate 2% among 71,000;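 also: actives lower thioflavin S fluorescence by blocking filaments or displacing dye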
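Read-out: ThS fluorescence, 450 nm excitation/510 nm emission; lower signal marks blocked filament formation or displaced dye. Tau at 1 uM with 30 uM ODS, 10 uM ThS, 5 mM DTT, 100 mM NaCl, 10 mM HEPES pH 7.4; 15 h, 37 C.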
Bst PK mod = Pyruvate Kinase | Potency, µM | AID 361, 2006 | hit rate 1.2% among 51,000 | purified pyruvate kinase, luminescence ATP production; ribose 5-phosphate activator present at AC10; in the data active = potency below about 11 µM; inconclusive = mostly about 12 µM to 25 µM;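 the screen sought inhibitors and activators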
Each line names hits and unclear results; the compound was inactive in the other large screens; ! = not confirmed by another sample. Compounds with a hit are over-represented: about 7.8% of the library has one in this group of screens. Unless noted, calls follow the shape of the dose curve; as a rule, active = well fitted curve in the direction sought with a large enough effect; inconclusive = small, poorly fitted or top-dose-only effect, or another doubt; inactive = no such curve, though single readings can be large; an effect the other way counts as inactive or inconclusive.

COc1cc(S(=O)(=O)Nc2ccccc2C)ccc1Cl	Tau filament bind 13µM
CN1CCc2cc(Cl)c(O)cc2[C@@H](c2ccccc2)C1	HEK293 cAMP cs 25.1µM, ALOX15 inhib inconclusive, TSHR agonist inconclusive, Tau filament bind inconclusive (no result: Bst PK mod)
Cc1nc2sc(-c3ccccc3)cc2c(=O)n1-n1cccc1	HEK293 cAMP cs inconclusive, Luciferase inh 20µM, TSHR agonist inconclusive
Cc1cc2cc(CN3C(=O)c4ccccc4C3=O)ccc2[nH]1	none
CC1C(C#N)=C(N)OC2=C1C(=O)CC(C)(C)C2 (stereo not drawn)	none (no result: Bst PK mod)
C[C@@H]1C[C@@]2(C)Oc3ccccc3[C@H]3OC[C@]1(COC(=O)Nc1ccccc1)[C@@H](C)[C@@H]32	Tau filament bind inconclusive (no result: ALOX15 inhib, Bst PK mod)
C[N+](C)(C)CCCSc1nc2ccccc2[nH]1	none (no result: Bst PK mod)
CCN(CC)S(=O)(=O)c1ccc(N2CCCC2)c(C(=O)OCC(=O)/C(C#N)=C(\C)N)c1	TSHR agonist 25.1µM
N#Cc1ccccc1NC(=O)c1ccc(-c2ccccc2Cl)o1	HEK293 cAMP cs 25µM, Luciferase inh inconclusive, ALOX15 inhib inconclusive, TSHR agonist inconclusive (no result: Bst PK mod)
O=C(O)CSc1n[nH]c(=O)[nH]c1=O	none (no result: Bst PK mod)
S=c1nc(C2CCCCC2)[nH][nH]1	none
CN1CCN(c2ncc3nc(-c4cc(F)cc(F)c4)c(=O)n(Cc4cccs4)c3n2)CC1	Tau filament bind 3.16µM (no result: Bst PK mod)
Nc1nc(=O)c2[nH]cnc2n1O	none (no result: Bst PK mod)
Cc1ccc(S(=O)(=O)Nc2cccc(-c3cn4ccsc4n3)c2)cc1	none
Cn1c(SCc2c(Cl)cccc2Cl)nnc1-c1cccs1	HEK293 cAMP cs 12.6µM, TSHR agonist inconclusive, Bst PK mod inconclusive
NC1=CC(=O)c2cccc3cccc1c23	ALOX15 inhib 5.01µM
COc1ccc(NS(=O)(=O)c2ccc(I)cc2)cc1N1CCN(C)CC1	ALOX15 inhib inconclusive, Tau filament bind 39.8µM (no result: Bst PK mod)
C=CC(=O)OCCCCCCOC(=O)C=C	TSHR agonist inconclusive (no result: Luciferase inh, Bst PK mod)
O=C(c1ccncc1)N1CCC2(CCCN(c3cccc(-c4ccccc4)c3)C2)CC1	ALOX15 inhib inconclusive (no result: Bst PK mod)
CCC(=O)Nc1cccc(-c2nnc(SCC(=O)NCc3ccco3)n2C)c1	none (no result: HEK293 cAMP cs, ALOX15 inhib, TSHR agonist, Tau filament bind)
Nc1nc2ccc([N+](=O)[O-])cc2s1	TSHR agonist inconclusive, Tau filament bind inconclusive (no result: Luciferase inh, Bst PK mod)
CNC(=O)c1cc2c(cn1)[nH]c1ccccc12	HEK293 cAMP cs inconclusive, Luciferase inh 25µM!, TSHR agonist inconclusive, Tau filament bind inconclusive (no result: Bst PK mod)
CCN1CCN(C(=O)Nc2ccc(Cc3ccc(NC(=O)N4CCN(CC)CC4)cc3)cc2)CC1	Luciferase inh 13µM (no result: Bst PK mod)
CC(C)(C)N1C(=O)[C@H]2[C@@H]3[C@H](O)C=CC(=O)[C@H]3CC[C@H]2C1=O	none (no result: Tau filament bind, Bst PK mod)
COc1cc2cc(CN(Cc3nnnn3Cc3ccco3)C3CCCCC3)c(=O)[nH]c2cc1OC	ALOX15 inhib 13µM
O=C1Cn2c(nc3ccccc32)-c2ccccc2N1	none
Cc1cc(-c2ccccc2)c2c3c(cn2n1)c(=O)n(C)c(=O)n3C	Tau filament bind 13µM
O=C(Nc1nc(-c2ccncc2)cs1)c1ccco1	Tau filament bind 13µM
CN1CCN(Cc2nc3c(c(=O)n(C)c(=O)n3C)n2Cc2ccccc2Cl)CC1	Luciferase inh 13µM, ALOX15 inhib inconclusive (no result: Bst PK mod)
CCNc1ncc2ncc(=O)n(CCOC)c2n1	ALOX15 inhib inconclusive (no result: Bst PK mod)
COc1ccc(F)cc1S(=O)(=O)Nc1ccccc1C(=O)O	none (no result: Luciferase inh, Tau filament bind, Bst PK mod)
CC1CC1C(=O)OCC(=O)NCc1ccccc1Cl (stereo not drawn)	none
Nc1nonc1-c1noc(N2CCCCC2)n1	HEK293 cAMP cs 10µM, TSHR agonist inconclusive
Cc1ccc(-c2noc(-c3ccccc3Br)n2)cc1	Luciferase inh 3.2µM (no result: Bst PK mod)
CC[C@@H](c1ccc2cc(O)ccc2c1)C(C)(C)C(=O)O	none (no result: Bst PK mod)
